Test results: article PMC9911399, “Two distinct binding modes provide the RNA-binding protein RbFox with extraordinary sequence specificity”
Changes are numbered by the printed parent chain; changes in the protein carry UniProt numbers. Whole data set: some 16,000 sequences, median “ka relative to ugcaugu” near 0.096, cut for the highest 2% near 0.35. Shown is part of a subset that was picked to be rich in the highest values.

B1: UAUCAUA (DNA:RNA)
RNA: GGGAGACCGGAAUUCAGAUUGUCCUAUCAUAUUAAAUCCCGUCGUAGCCACCA
DNA 1: CAATCTGAATTCCGGTCTCCC
DNA 2: TGGTGGCTACGACGGGATT
B2: GAAGCUA (DNA:RNA)
RNA: B1 RNA with U25G, U27A, C28G, A29C
DNA 1: CAATCTGAATTCCGGTCTCCC
DNA 2: TGGTGGCTACGACGGGATT
B3: CAGCUCU (DNA:RNA)
RNA: B1 RNA with U25C, U27G, A29U, U30C, A31U
DNA 1: CAATCTGAATTCCGGTCTCCC
DNA 2: TGGTGGCTACGACGGGATT
B4: GUAUCAG (DNA:RNA)
RNA: GGGAGACCGGAAUUCAGAUUGUCCGUAUCAGUUAAAUCCCGUCGUAGCCACCA
DNA 1: CAATCTGAATTCCGGTCTCCC
DNA 2: TGGTGGCTACGACGGGATT
B5: AGUCGCC (DNA:RNA)
RNA: B1 RNA with U25A, A26G, A29G, U30C, A31C
DNA 1: CAATCTGAATTCCGGTCTCCC
DNA 2: TGGTGGCTACGACGGGATT
B6: UCGGAGC (DNA:RNA)
RNA: B1 RNA with A26C, U27G, C28G, U30G, A31C
DNA 1: CAATCTGAATTCCGGTCTCCC
DNA 2: TGGTGGCTACGACGGGATT
B7: AACUUUG (DNA:RNA)
RNA: B4 RNA with G25A, U26A, A27C, C29U, A30U
DNA 1: CAATCTGAATTCCGGTCTCCC
DNA 2: TGGTGGCTACGACGGGATT
B8: CCCGGUA (DNA:RNA)
RNA: B1 RNA with U25C, A26C, U27C, C28G, A29G
DNA 1: CAATCTGAATTCCGGTCTCCC
DNA 2: TGGTGGCTACGACGGGATT
B9: CUUAUGU (DNA:RNA)
RNA: B4 RNA with G25C, A27U, U28A, C29U, A30G, G31U
DNA 1: CAATCTGAATTCCGGTCTCCC
DNA 2: TGGTGGCTACGACGGGATT
B10: AGGUAGC (DNA:RNA)
RNA: B4 RNA with G25A, U26G, A27G, C29A, A30G, G31C
DNA 1: CAATCTGAATTCCGGTCTCCC
DNA 2: TGGTGGCTACGACGGGATT
B11: AAGUAUG (DNA:RNA)
RNA: B1 RNA with U25A, U27G, C28U, A31G
DNA 1: CAATCTGAATTCCGGTCTCCC
DNA 2: TGGTGGCTACGACGGGATT
B12: CGUAUGU (DNA:RNA)
RNA: B1 RNA with U25C, A26G, C28A, A29U, U30G, A31U
DNA 1: CAATCTGAATTCCGGTCTCCC
DNA 2: TGGTGGCTACGACGGGATT
B13: CAUAUGU (DNA:RNA)
RNA: B1 RNA with U25C, C28A, A29U, U30G, A31U
DNA 1: CAATCTGAATTCCGGTCTCCC
DNA 2: TGGTGGCTACGACGGGATT
B14: AAGUAAA (DNA:RNA)
RNA: B1 RNA with U25A, U27G, C28U, U30A
DNA 1: CAATCTGAATTCCGGTCTCCC
DNA 2: TGGTGGCTACGACGGGATT
B15: CGGUAUG (DNA:RNA)
RNA: B4 RNA with G25C, U26G, A27G, C29A, A30U
DNA 1: CAATCTGAATTCCGGTCTCCC
DNA 2: TGGTGGCTACGACGGGATT
B16: AGGUAUC (DNA:RNA)
RNA: B1 RNA with U25A, A26G, U27G, C28U, A31C
DNA 1: CAATCTGAATTCCGGTCTCCC
DNA 2: TGGTGGCTACGACGGGATT
B17: AGGUAUG (DNA:RNA)
RNA: B4 RNA with G25A, U26G, A27G, C29A, A30U
DNA 1: CAATCTGAATTCCGGTCTCCC
DNA 2: TGGTGGCTACGACGGGATT
B18: GGUAUCG (DNA:RNA)
RNA: B4 RNA with U26G, A27U, U28A, C29U, A30C
DNA 1: CAATCTGAATTCCGGTCTCCC
DNA 2: TGGTGGCTACGACGGGATT
B19: AAGUAUC (DNA:RNA)
RNA: B1 RNA with U25A, U27G, C28U, A31C
DNA 1: CAATCTGAATTCCGGTCTCCC
DNA 2: TGGTGGCTACGACGGGATT
B20: GCUACCU (DNA:RNA)
RNA: B4 RNA with U26C, A27U, U28A, A30C, G31U
DNA 1: CAATCTGAATTCCGGTCTCCC
DNA 2: TGGTGGCTACGACGGGATT

Molecular target: T1, RBFOX1 RRM RbFoxmut (Fox-RRM*) (Homo sapiens, UniProt Q9NWB1 109-208, R118D;E147R;N151S;E152T)
T1 sequence: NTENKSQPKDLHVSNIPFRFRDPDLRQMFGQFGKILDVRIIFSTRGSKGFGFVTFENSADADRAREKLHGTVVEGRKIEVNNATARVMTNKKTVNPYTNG
Test: EMSA; HiTS-Eq, 1 nM pool, 10 min; buffer printed only for the single-RNA assays: 10 mM Tris pH 7.5, 150 mM NaCl, 3.4 mM EDTA, 0.001% NP-40, 30 C
Conditions: tags: His6 N-terminal (pET28a); label: 5' 32P
Outline: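 Relative association constants, normalised to the cognate motif, were derived by comparing read counts of each RNA species with those of the control reaction. The RNA sequenced was the free fraction, separated by 8% native PAGE after a 10 min equilibration in 50 µL of 1 nM 5′-radiolabelled RNA (7 randomized nucleotides) with increasing concentrations of purified wild-type or mutant RbFox RRM.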

Binder	binding signal
B1	0.0784 KA relative to UGCAUGU
B2	0.0968 KA relative to UGCAUGU
B3	0.0953 KA relative to UGCAUGU
B4	0.229 KA relative to UGCAUGU
B5	0.0636 KA relative to UGCAUGU
B6	0.0837 KA relative to UGCAUGU
B7	0.0853 KA relative to UGCAUGU
B8	0.111 KA relative to UGCAUGU
B9	0.158 KA relative to UGCAUGU
B10	0.114 KA relative to UGCAUGU
B11	0.498 KA relative to UGCAUGU
B12	0.554 KA relative to UGCAUGU
B13	0.149 KA relative to UGCAUGU
B14	0.124 KA relative to UGCAUGU
B15	0.885 KA relative to UGCAUGU
B16	0.191 KA relative to UGCAUGU
B17	1.01 KA relative to UGCAUGU
B18	0.348 KA relative to UGCAUGU
B19	0.151 KA relative to UGCAUGU
B20	0.0731 KA relative to UGCAUGU
